# Data published in PubChem BioAssay (NCI).
# The panel holds about 83,000 compounds, 20% with a hit somewhere; the sample as a whole holds those more often.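 48-hour exposure, single concentration, 96-well plates; percent growth endpoint where 0 means no net growth. Active: below 10.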 Unmarked numbers belong to inactive results. Activity calls are given as the source filed them.
# What was measured:
# Assay in all cases: NCI-60 one-dose screen, 48 h (100 = growth as untreated, 0 = no growth, -100 = all killed)
# Details in all cases: 10 µM unless noted
# T-47D breast = system: T-47D breast
# BT-549 breast = system: BT-549 breast
# MDA-MB-435 melanoma = system: MDA-MB-435 melanoma
# SW-620 colon = system: SW-620 colon
# MCF7 breast = system: MCF7 breast
# HCT-116 colon = system: HCT-116 colon
# HCC-2998 colon = system: HCC-2998 colon
# KM12 colon = system: KM12 colon
SMILES,growth (T-47D breast),growth (BT-549 breast),growth (MDA-MB-435 melanoma),growth (SW-620 colon),growth (MCF7 breast),growth (HCT-116 colon),growth (HCC-2998 colon),growth (KM12 colon)
Cc1cc(C(=O)Nc2ncnc3nc[nH]c23)no1,103%,106%,102%,96.1%,93.3%,105%,104%,99.5%
COc1ccc(-c2ncc(-c3ccccc3)[nH]2)cc1OC,102%,240%,104%,108%,83.6%,117%,120%,105%
C/C(=C(/c1ccccc1)c1ccc(OCC(O)CNCCN2CCOCC2)cc1)c1ccccc1 (configuration not stated),89.3%,105%,-63.8% (active),49%,44.6%,106%,-59.6% (active),54.3%
CCOC(=O)N1CCc2c(sc3nc4nc[nH]n4c(=O)c23)C1,88.9%,95.8%,103%,102%,93.5%,95.7%,98.6%,97.1%
CC(=O)c1c[nH]c2ccc(-c3ccnc(Nc4ccc(NC(=O)C5CCCC5)c(CN5CCOCC5)c4)n3)cc12,-0.198% (active),-7.17% (active),-76% (active),0.153% (active),-38.1% (active),0.944% (active),-31.4% (active),-64.1% (active)
NNC(=O)/C(=C\c1ccc([N+](=O)[O-])cc1)CC(=O)c1ccc(Cl)c(Cl)c1,77.1%,110%,96.9%,86%,73.8%,88.9%,93.5%,95.2%
Nc1nnc(C(=O)c2cnc3n(c2=O)CCCCC3)s1,98.5%,108%,106%,100%,98.8%,103%,106%,105%
CCC1(CC)NC(=O)c2c(c3ccc(Cl)c(Cl)c3n2C)C1C#N (configuration not stated),78.5%,90.6%,99.2%,102%,97.9%,76.3%,97.5%,99.4%
CC(=O)N1N=C(c2cccc(Nc3ccncc3)c2)CC1c1ccccc1 (configuration not stated),80.4%,58.2%,89.1%,93.6%,81.3%,-24.4% (active),103%,101%
CC(C)Cc1ccc(C(C)C(=O)NCc2c[nH]c3ccc(Cl)cc23)cc1 (configuration not stated),69.8%,88.8%,66.6%,90.9%,89.5%,85.9%,103%,83.5%
CC1(C)CN(Cc2ccccc2)CCN1Cc1ccccc1,100%,109%,104%,97.6%,114%,101%,106%,104%
CCCCCCNC(=O)Oc1ccc(/C(=C(/CC)Cc2ccccc2)c2ccc(OCCN(CC)CC)cc2)cc1,56.1%,95.2%,60.9%,23.1%,10.1%,27.2%,59.5%,51.6%
Clc1ccc(N2N=C(c3cccc(Nc4ccncc4)c3)CC2c2ccc3c(c2)OCO3)cc1 (configuration not stated),82.2%,87.1%,-77.6% (active),-78.6% (active),-17.4% (active),18.4%,1.72% (active),2.3% (active)
CN1CCN(CCCNc2nccc(-c3c(-c4ccc(F)c(O)c4)nc4sccn34)n2)S1(=O)=O,90.1%,128%,40.8%,112%,85%,75.9%,108%,94.3%
O=C(NCCc1ccccn1)OCc1nc2nc(Cl)nc(N3CCOCC3)c2[nH]1,33.5%,8.16% (active),11.9%,-37.2% (active),15.6%,-71.8% (active),77.6%,12.2%
COc1cc(OC)cc(C2C3=C(COC3=O)Nc3cc(OC)ccc32)c1 (configuration not stated),68.8%,-2.09% (active),-30% (active),26.6%,15.7%,1.55% (active),1.15% (active),-3.49% (active)
COc1cc(-c2cc(=O)oc3cc(O)ccc23)cc(OC)c1OC,83.5%,97.4%,100%,96%,94%,86.5%,100%,85.7%
O=C(O)c1ccc[n+](CC(=O)N2CCN(c3cc4c(cc3F)c(=O)c(C(=O)O)cn4C3CC3)CC2)c1,85.9%,75.1%,67.4%,-3.29% (active),50.9%,23.9%,111%,92.2%
COc1ccc(NS(=O)(=O)c2ccc(C)cc2)c([N+](=O)[O-])c1,93.5%,104%,111%,103%,99.7%,106%,99.6%,104%
Cc1cccc(C)c1-c1cc(Cc2ccc(Cl)cc2)c(=O)[nH]n1,86.4%,86.1%,119%,104%,97.2%,96.9%,86.4%,103%
O=C(Nc1nc(-c2ccc(Br)cc2)cs1)c1cc(-c2ccc(Br)cc2)nc2ccc(Cl)cc12,56.9%,100%,104%,85.7%,68.5%,61.3%,92.8%,83.3%
COC(=O)C1=C(C(=O)ONCCN(C)C)C2C=CC1(C(Cc1ccccc1)Nc1ccc(F)cc1)O2 (configuration not stated),-0.816% (active),122%,101%,51.8%,97.5%,-48.9% (active),107%,94.8%
COc1ccc(Cn2nc3c(c2-c2cc(OC)c(OC)c(OC)c2)-c2oncc2CC3)cc1,79.3%,88.9%,0.861% (active),86%,69.9%,81.4%,77.5%,70.9%
N#Cc1c(Nc2ccccc2)nn2cc(-c3nc4ccccc4s3)c(N)nc12,68.9%,67.2%,93.6%,72.2%,63.3%,76.4%,88%,88.2%
COc1ccc(C2=NN(C(C)=O)C(c3cn(Cc4ccc(Cl)cc4)c4ccccc34)C2)cc1 (configuration not stated),51.8%,97.1%,96.5%,98.2%,84.5%,86.3%,95.5%,86.4%
Fc1ccccc1CSc1ncnc2nc[nH]c12,97.7%,137%,109%,96%,96.9%,97.6%,111%,112%
CC(=O)c1c(C)[nH]c(-c2nc3ccc(N4CCN(C)CC4)cc3[nH]2)c1-c1ccccc1,20.3%,81.9%,19.8%,54.8%,7.32% (active),59.6%,27.8%,39.7%
CC1(C)CCCN1CCCN1c2ccccc2Sc2ccc(Cl)cc21,68.5%,56.3%,51.5%,79.9%,45.3%,33.3%,56.7%,56.1%
c1ccc(Cn2nc3c(c2-c2ccccc2)-c2oncc2CC3)cc1,80.9%,88%,89.2%,106%,82.5%,94.2%,97.8%,99.6%
